High-throughput results from PubChem BioAssay.
Compounds with a hit are over-represented: about 21% of the library has one in this group of screens.
SARS PLP yeast – qHTS of Yeast-based Assay for SARS-CoV PLP | actives 0.19% (n = 330,000) | S. cerevisiae expressing SARS-CoV PLpro, growth rescue | Potency, µM (doses to about 32.9 µM), actives largely listed as activators; note: nearly all actives have a fitted effect of over 55% in size
Pf growth 96h – Primary qHTS for delayed death inhibitors of the malarial parasite plastid, 96 hour incubation | Potency, µM (highest dose often 28.7 µM), usual class: inhibitors | actives 6.9% (n = 320,000) | AID 504834, 2011 | P. falciparum luciferase reporter growth, 96 h; active = well fitted inhibition curve with a large enough effect; inconclusive = small, poorly fitted or top-dose-only effect, or another doubt; inactive = no such curve, though single readings can be large or run the other way
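Parasite growth measured via integrated firefly luciferase reporter in P. falciparum. Infected erythrocytes at 2% hematocrit, 0.05% parasitemia final were treated 96 hours at 37 C under 5% CO2, and luminescence was read.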
Pf growth 48h – Primary qHTS for delayed death inhibitors of the malarial parasite plastid, 48 hour incubation; P. falciparum luciferase growth in erythrocytes, 48 h; AID 504832, 2011; Potency, µM (top dose mostly 28.7 µM), usual class: inhibitors; actives 5.9% (n = 310,000); active = well fitted inhibition curve with a large enough effect; inconclusive = small, poorly fitted or top-dose-only effect, or another doubt; inactive = no such curve, though single readings can be large or run the other way
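First compound was added to culture medium, then infected red cells at 0.1% parasitemia and 2% hematocrit (final). After incubation at 37 C under 5% CO2, luciferase detection reagent was dispensed and light output recorded.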
Cycloheximide cs – Cycloheximide Counterscreen for Small Molecule Inhibitors of Shiga Toxin. actives 12% (n = 300,000). cell reporter, cycloheximide protein synthesis inhibition counterscreen. AID 2314, 2010. max response, %; in the data active = max response mostly above about 13%, no sharp cut-off; inactive = mostly below about 14%; note: read at 38.3 µM for the half of the compounds with a filed dose
NS1 function inh – qHTS Assay for Inhibitors of Influenza NS1 Protein Function. Potency, µM (top dose mostly 46.1 µM). actives 0.4% (n = 270,000). AID 2326, 2010; note: actives are rising curves; nearly all actives have a fitted effect of over 50% in size
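In this qHTS, NS1 from influenza A is expressed in budding yeast, where it slows growth. Cells are switched from glucose to 2% galactose medium (pH 6.0, -URA), treated with compound, and growth recovery is read at OD600.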
Shiga toxin inh – A qHTS for Small Molecule Inhibitors of Shiga Toxin | Vero cells, Shiga toxin protein synthesis inhibition reporter | inhibition, % at 38.7 µM | AID 2315, 2010 | actives 9.2% (n = 290,000); in the data active = inhibition mostly above about 28%, no sharp cut-off; inactive = mostly below about 43%
Of the large screens only hits and unclear results are named; the others gave an inactive call. Unless noted, calls come from the whole dose curve.

Cc1ccc(C)c(OCc2cc(C(=O)NC3CCN(Cc4ccccc4)CC3)no2)c1	Pf growth 96h inconclusive, Pf growth 48h inconclusive, Cycloheximide cs 29
COC(=O)Nc1nc2ccc(C(=O)c3ccc(F)cc3)cc2[nH]1	none (no result: Pf growth 96h, Pf growth 48h, NS1 function inh)
O=C(NCC(=O)N1CCN(c2ccccc2O)CC1)c1ccc2c(c1)OCO2	Pf growth 48h inconclusive
CN(C(=O)COC(=O)c1ccc(C(C)(C)C)cc1)C1CCS(=O)(=O)C1 (centres undefined)	Pf growth 48h inconclusive (no result: Cycloheximide cs, NS1 function inh, Shiga toxin inh)
CCNC(=O)c1ccc(CSc2ccc(Cl)cc2)cc1	Pf growth 96h inconclusive, Pf growth 48h 4.7µM, Cycloheximide cs 34, Shiga toxin inh 55
C=CCn1c(O)c(C=Nc2ccc(CN3CCCCC3)cc2)c(=O)[nH]c1=S	none
O=C(N/C(=C/c1ccccc1)C(=O)N1CCCCCC1)c1ccccc1	none (no result: NS1 function inh)
Cc1ccccc1OCC(=O)NNC(=O)c1ccoc1C	none (no result: Cycloheximide cs, NS1 function inh, Shiga toxin inh)
FC(F)(F)c1ccnc(N2CCN(Cc3cnc(-c4ccccc4)[nH]3)CC2)c1	Cycloheximide cs 62.7, Shiga toxin inh 61.2
C[C@]12C=CC(=O)C=C1CC[C@@H]1C2[C@@H](O)C[C@@]2(C)C1CC[C@]2(O)C(=O)COC(=O)CCC(=O)O (some centres undefined)	none
CCc1ccc(C(=O)NNC(=O)CCc2nc3ccccc3c(=O)[nH]2)cc1	none (no result: Cycloheximide cs, NS1 function inh, Shiga toxin inh)
COc1ccc(C2NC(c3ccc(OC)cc3)C(c3ccccc3)C(=O)C2c2ccccc2)cc1 (centres undefined)	Pf growth 96h 10µM, Pf growth 48h 12µM
O=c1c2ccccc2ncn1-c1ccc2c(c1)OCCO2	Cycloheximide cs 31.6, Shiga toxin inh 64.7
CCOC(=O)c1c(C)n(C)c2ccc(OCC(O)CNCCc3ccccc3)cc12 (centres undefined)	Pf growth 96h 4.65µM, Pf growth 48h inconclusive
Cc1cc(OC(C)C(=O)N2CCN(c3ccccc3)CC2)c2c(C)c(C)c(=O)oc2c1 (centres undefined)	Pf growth 96h 13µM, Pf growth 48h 9.3µM
CSc1nsc(/C=C/Nc2ccc(C(=O)O)cc2)c1C#N	Pf growth 48h inconclusive (no result: NS1 function inh)
CCn1c(=O)n(CC)c2cc(N3CCCC3)c(NC(=O)c3cc(Br)ccc3OC)cc21	Pf growth 96h inconclusive, Pf growth 48h 9.3µM
COc1ccccc1CNC(=O)c1ccc(-c2ccccc2)cc1	Pf growth 96h inconclusive
O=C(CSc1nnnn1-c1cccc2c1CCCC2)NC1CCCC1	none
OC(COc1ccccc1)Cn1c2ccccc2c2ccccc21 (centres undefined)	Pf growth 48h inconclusive
CCn1nnc2cc(C(=O)N3CCC(C(=O)OC)CC3)ccc21	none (no result: Pf growth 96h, Pf growth 48h, Cycloheximide cs, NS1 function inh, Shiga toxin inh)
CCOC(=O)C1(CC2CC2)CCN(Cc2cn(C)c3ccccc23)CC1	Pf growth 48h inconclusive
O=C(OCc1ccccc1F)c1cc2ccccc2cc1O	none (no result: Shiga toxin inh)
CC(C)(C)c1cc(NC(=O)c2ccco2)no1	Cycloheximide cs 44.3, Shiga toxin inh 80.5
CCOC(=O)C1(Cc2cccc(F)c2)CCN(Cc2nc(CC)[nH]c2C)CC1	Pf growth 48h 3.3µM
CC(C)c1ccc2[nH]c(O)c(N=NC(=S)NCCc3ccccc3)c2c1	SARS PLP yeast inconclusive, Pf growth 96h 9.3µM, Pf growth 48h inconclusive
C/C(=N/NC(=O)c1ccoc1C)c1cccc(NC(=O)C2CC2)c1	Cycloheximide cs 63, Shiga toxin inh 73
Cc1cc2oc(=O)cc(CSc3nnc(C)n3N)c2cc1C(C)C	Pf growth 96h inconclusive, Pf growth 48h inconclusive
C=CCCC(=O)N1CCC(n2nccc2NC(=O)c2ccc(OC)cc2)CC1	Pf growth 96h 12µM, Cycloheximide cs 37
